Here are results for seven molecules from paper PMC7826789 (International Journal of Molecular Sciences, 2021).

The structures appear in SMILES notation.

Take `COc1cc(Nc2cnc(C#N)c(O[C@H](C)CN(C)C)n2)ncc1-c1cnn(C)c1` [CCT244747]: in the test with PRKAA1, the Kinases covered result is listed as “PRKAA1”. For `NCC1CCC(CNc2nc(NCc3ccccc3OC(F)(F)F)ncc2[N+](=O)[O-])CC1` (stereo not shown) [BIRZ0518XX], the results for the Kinases covered result in the test on PRKCD, in the test with PRKCE and with PRKCQ were “PRKCD”, “PRKCE” and “PRKCQ”, respectively. For `CCn1c(-c2nonc2N)nc2c(C#CC(C)(C)O)nc(OCCNC)cc21.Cl` [GSK949675], the Kinases covered result with PRKCH is “PRKCH”. `COc1ccc2nc(-c3cccc(C)n3)nc(Nc3ccncc3)c2c1` [GSK204919]: the Kinases covered result in the test on PRKD2 is “PRKD2”.

In the case of `Cc1cccc(-c2nc(Nc3ccncc3)c3ccccc3n2)n1` [GW855857], the Kinases covered entry is on record as “PRKD2” in the test on PRKD2 and “PRKD3” in the test on PRKD3. As to `CNc1nc(-c2ccc3c(N)n[nH]c3c2)cc(N2C[C@@H](C(=O)Nc3ccccc3)CC[C@H]2C)n1` [GSK2298859], the Kinases covered result in the test on PRKX is on record as “PRKX”. As to `COc1cc(N2CCN(C(C)C)CC2)ccc1Nc1nc(Nc2ccc(F)cc2C(=O)NC[C@@H](O)CO)c2cc[nH]c2n1` [GSK1392956A], in the test with PTK2B, the Kinases covered entry is reported as “PTK2B”.
